# Screens as filed in PubChem.
# Shown are actives, neighbours in structure and some others; about 0.86% of the full set was active somewhere.
# TLR4 MyD88 comp = blocks binding of human TLR4 to MyD88; O00206+Q99836; HeLa CL3-4 TLR4/MyD88 BLA complementation, FRET ratio; inhibition, % at 8.4 µM; 200,000 tested, 0.18% active; in the data active = inhibition above about 25%
# Target sequence (O00206 whole entry, looked up): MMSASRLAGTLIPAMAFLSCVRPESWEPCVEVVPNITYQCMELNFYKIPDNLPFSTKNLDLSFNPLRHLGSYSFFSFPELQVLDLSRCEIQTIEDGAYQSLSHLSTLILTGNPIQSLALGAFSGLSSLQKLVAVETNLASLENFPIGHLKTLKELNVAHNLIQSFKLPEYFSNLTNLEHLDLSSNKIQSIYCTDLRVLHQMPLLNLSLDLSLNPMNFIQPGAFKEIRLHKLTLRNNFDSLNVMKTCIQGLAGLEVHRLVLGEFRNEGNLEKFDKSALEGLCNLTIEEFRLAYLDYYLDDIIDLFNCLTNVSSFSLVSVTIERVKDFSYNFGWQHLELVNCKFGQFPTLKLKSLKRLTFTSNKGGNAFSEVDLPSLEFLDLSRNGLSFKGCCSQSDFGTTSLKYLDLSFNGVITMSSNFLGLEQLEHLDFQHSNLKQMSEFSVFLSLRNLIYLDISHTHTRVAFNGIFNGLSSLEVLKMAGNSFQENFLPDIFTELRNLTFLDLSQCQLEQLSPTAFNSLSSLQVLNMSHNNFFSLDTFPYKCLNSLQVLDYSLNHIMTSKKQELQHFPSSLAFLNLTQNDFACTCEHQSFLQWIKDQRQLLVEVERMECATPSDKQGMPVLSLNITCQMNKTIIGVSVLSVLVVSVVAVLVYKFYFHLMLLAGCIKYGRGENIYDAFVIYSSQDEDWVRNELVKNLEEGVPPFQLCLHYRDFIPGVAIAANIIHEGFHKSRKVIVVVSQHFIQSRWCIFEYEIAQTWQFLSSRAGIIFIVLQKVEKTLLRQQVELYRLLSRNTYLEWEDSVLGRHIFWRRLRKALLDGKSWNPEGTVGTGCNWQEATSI
# Target sequence (Q99836 whole entry, looked up): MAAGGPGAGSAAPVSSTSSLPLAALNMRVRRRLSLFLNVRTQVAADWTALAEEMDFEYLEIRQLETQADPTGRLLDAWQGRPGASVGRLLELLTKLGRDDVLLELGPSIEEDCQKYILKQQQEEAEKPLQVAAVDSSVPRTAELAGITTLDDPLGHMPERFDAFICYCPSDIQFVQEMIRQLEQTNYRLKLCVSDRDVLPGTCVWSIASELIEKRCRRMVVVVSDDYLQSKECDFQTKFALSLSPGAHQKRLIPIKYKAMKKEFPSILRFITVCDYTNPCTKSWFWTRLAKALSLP
# IDE inh = cellular human IDE inhibition; inhibition, % at 5.59 µM; AID 434962; HEK cells, FAbetaB cleavage, fluorescence polarization; 320,000 tested, 0.41% active; P14735;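 active = percent inhibition above the average of all tested compounds plus 3 SD, set per screening campaign, cut at about 16% in these data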;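 note: IDE supplied by intact live HEK cells; FP after avidin binding of uncleaved biotin substrate so inhibition keeps polarization high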
# NOD2-RIPK2 inh = inhibitors of human NOD2-RIPK2 interaction. 360,000 tested, 0.38% active. AID 624267. CHO BLA complementation NOD2-RIPK2, CCF4 ratio. inhibition, % at 4.98 µM. O43353; in the data active = inhibition above about 21%
# IDE act = IDE (human) activation, cell-based | activation, % at 5.96 µM | 340,000 tested, 0.073% active | P14735 | HEK cells, FAbeta-B cleavage, fluorescence polarization; 0% vehicle, 100% cell-free pure enzyme wells;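 active = activation above the mean of all tested compounds plus 3 SD, set per screening campaign, cut at about 17% in these data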
# TLR9-MyD88 inh = TLR9-MyD88 interaction inhibition | CHO BLA complementation TLR9-MyD88, CCF4 FRET ratio | Q9NR96+Q99836 | AID 504734 | inhibition, % at 4.98 µM | 340,000 tested, 0.21% active;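 active = inhibition above the mean over all tested compounds plus 3 SD, cut at about 21% in these data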
# TLR9-MyD88 conf = TLR9-MyD88 interaction inhibition, confirmation; CHO TLR9/MyD88 BLA complementation, CCF4 FRET ratio; shares compounds with TLR9-MyD88 inh; 680 tested, 51% active; inhibition, % at 4.98 µM; AID 540250;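 active = mean inhibition across three repeats above about 21% taken from the earlier screen, limit read from the data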;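 note: blue over green emission ratio reports constitutive TLR9 MyD88 association via BLA complementation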
# BLA counter-1 = non-selective beta-lactamase inhibitors in TLR9-MyD88 counter-screen; CHO-BLA cells, CCF4 FRET ratio, BLA reporter; inhibition, % at 4.98 µM; shares compounds with TLR9-MyD88 inh; 680 tested, 7% active;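 active = mean inhibition above a 50% cutoff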;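 note: counterscreen of TLR9-MyD88 hits on CMV-driven BLA in CHO-K1 cells; higher means less blue over green ratio so more BLA blockade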
# TLR9 CHO tox = CHO cell toxicity counter-screen for TLR9-MyD88 inhibitors | inhibition, % at 4.98 µM | TLR9-MyD88 CHO cells cytotoxicity, luminescence | 680 tested, 39% active | shares compounds with TLR9-MyD88 inh | AID 588336; in the data active = inhibition above about 11%
# NOD2 RIPK2 conf = confirmation of human NOD2-RIPK2 interaction inhibitors; shares compounds with NOD2-RIPK2 inh; CHO cells, NOD2-RIPK2 BLA complementation, CCF4 FRET; inhibition, % at 4.98 µM; 1,200 tested, 70% active;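 active = mean inhibition across replicates above a set limit taken from the earlier primary screen, cut at about 21% in these data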
# BLA counter-2 = counter-screen for NOD2-RIPK2 interaction inhibitors: BLA reporter. shares compounds with NOD2-RIPK2 inh. AID 624371. inhibition, % at 4.98 µM. CHO BLA reporter, CCF4 FRET ratio, counterscreen. 1,200 tested, 57% active;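 active = mean inhibition above the low-control mean inhibition plus three low-control SD, cut at about 11% in these data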
# Numbers stand for hits; . = inactive; / = no result given.
SMILES,TLR4 MyD88 comp,IDE inh,NOD2-RIPK2 inh,IDE act,TLR9-MyD88 inh,TLR9-MyD88 conf,BLA counter-1,TLR9 CHO tox,NOD2 RIPK2 conf,BLA counter-2
Cc1ccc(CNC(=O)CCc2nnc(Cc3ccc(-c4ccccc4)cc3)o2)o1,.,.,.,.,.,/,/,/,/,/
CC1(C(=O)Nc2ccc(Cl)c(Cl)c2)CCN1C(=O)CC1CCCC1 (stereo not drawn),/,/,.,/,/,/,/,/,/,/
Cc1cc(C)c(CN2CCC(CO)(CCOc3ccccc3)CC2)cc1C,.,.,.,.,.,/,/,/,/,/
C=CCn1c(SCC(=O)N2CCCC2=O)nc2sc(CC)cc2c1=O,/,.,.,.,.,/,/,/,/,/
CCCC(=O)OCCNc1cc(Sc2nc3ccccc3[nH]2)c2nonc2c1[N+](=O)[O-],.,.,74.8,.,32.2,67.7,.,97.8,91.5,43.4
O=C(NCc1cccc(C(F)(F)F)c1)c1cccc2c1C(=O)c1ccc(N3CCC(Cc4ccccc4)CC3)cc1S2(=O)=O,/,.,.,.,31,45,.,.,/,/
Cc1ccc(NC(=S)Nc2ccccn2)cc1C,/,.,.,/,/,/,/,/,/,/
Nc1cccc2c1C(=O)N(C(=O)c1cccc(S(=O)(=O)N3CCCC3)c1)C2=O,.,.,22.0,.,22.6,.,.,.,28.0,34.8
C=C1C(=O)c2sccc2C(c2ccc(OC)c(OC)c2)C1COC(C)=O (stereo not drawn),/,/,95.0,.,23.6,28.1,.,96.8,92.4,12.9
Cc1cnc(C(=O)OCC(=O)N2CCN(C(=O)c3ccco3)CC2)cn1,.,.,.,.,.,/,/,/,/,/
CCc1nc2ccc(C(=O)Nc3ccc(OC)c(OC)c3)cn2c1N(CC)Cc1cccc(Br)c1,/,/,.,/,/,/,/,/,/,/
O=[N+]([O-])c1ccc(N/N=C/C=C/c2ccco2)cc1,/,.,55.3,.,40.0,37.1,.,.,62.9,67.6
O=[N+]([O-])c1c(Nc2ccc(O)cc2)cc(Cl)c2nonc12,/,.,121.8,.,48.9,59.5,.,97.1,120.2,25.0
O=C1C=CC(=O)N1c1ccc2c(c1)C(NC(=O)C(F)(F)F)c1ccccc1-2 (stereo not drawn),/,/,.,.,30,36,.,98,/,/
CCc1cc2c(=O)nc3n(c2s1)Cc1ccccc1/C3=C(/O)c1ccc(F)cc1,.,.,23.5,.,23.2,.,.,.,.,.
CCOc1ccc(-c2cccc(NS(=O)(=O)c3cc([N+](=O)[O-])ccc3C)c2)nn1,/,.,.,.,.,/,/,/,/,/
Cc1c(C)n(Cc2ccccc2)c2ccc(C(=O)OCCCN(C)C)cc12,.,.,.,.,.,/,/,/,/,/
COc1ccc(O)c(/C=N/NC(=S)Nc2cccc(S(=O)(=O)N(C)C)c2)c1,.,.,24.9,.,25.6,.,.,32.4,.,21.4
O=c1c(Cl)c(Cl)cnn1-c1ccccc1,.,/,23.3,.,24.4,21.3,.,98.0,34.8,.
CCCC(=O)OCC(=O)Nc1ccccc1C#N,.,.,.,.,.,/,/,/,/,/
O=C1C=CC2(C=C1)O[C@H](Cc1ccccc1)[C@@H](Cc1ccccc1)O2,/,/,88.6,.,26.0,38.7,.,99.4,91.4,29.2
COc1ccc(NC(=O)/C(Cl)=C(/Cl)S(=O)(=O)Cc2ccccc2)cn1,.,/,56.2,.,27.7,21.1,.,98.8,67.7,23.1
O=[N+]([O-])c1cccnc1Oc1cccnc1,/,.,.,.,.,/,/,/,/,/
CCOC(=O)C1=C(CSc2nc(-c3ccncc3)ccc2C#N)OC(N)=C(C#N)C1c1ccc(OC)cc1 (stereo not drawn),.,.,.,.,.,/,/,/,/,/
CCCc1cc(Nc2c(C)n(C)n(-c3ccccc3)c2=O)n2c(nc3ccccc32)c1C#N,.,.,.,.,.,/,/,/,/,/
C/C(=N\NC(=O)Cc1cc(=O)[nH][nH]1)c1cccc([N+](=O)[O-])c1,.,.,.,.,.,/,/,/,/,/
